system: HCC1569; assay: H1.0 immunofluorescence intensity relative to DMSO (% of DMSO); higher = stronger H1.0 induction, active = 140 or more; conditions: concentration: 10 µM; 24 h
How it was run: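 HCC1569 and TDF cells were seeded at 800 per well in 384-well plates in RPMI with 10% FBS and treated with compounds at 10 µM for 24 h at 37 °C, in triplicate. After fixation in 3.7% formaldehyde, cells were stained with a rabbit anti-H1.0 antibody, an AlexaFluor 647 secondary and DAPI, and six fields per well were imaged at ×10. H1.0 nuclear intensity or cell number is given as percent of the plate control, using the median of replicates, with HCC1569 values smoothed for positional effects.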
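Also: TDF is a line of transformed human dermal fibroblasts of mesenchymal origin.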

**Q.** With `CC(C)NCC(O)COc1ccc(CC(N)=O)cc1` (configuration not stated) [Atenolol] as the molecule, how does the H1.0 immunofluorescence intensity read?
**A.** 113 (inactive)

**Q.** Which H1.0 immunofluorescence intensity does the source give for `NCCCC(=O)O` here?
**A.** 96.5 (inactive)

**Q.** How did the H1.0 immunofluorescence intensity turn out when `CN1CCN(c2c(F)cc3c(=O)c(C(=O)O)cn(CCF)c3c2F)CC1` [Fleroxacin] was run?
**A.** 112 (inactive)

**Q.** `COC(=O)C1=COC(C)C2CN3CCc4c([nH]c5ccccc45)C3CC12` (configuration not stated) [Teterahydroalstonine] was tested. Which H1.0 immunofluorescence intensity did it give?
**A.** 88 (inactive)

**Q.** With `NCC1OC(OC2C(N)CC(N)C(OC3OC(CO)C(O)C(N)C3O)C2O)C(O)C(O)C1O.O=S(=O)(O)O` (configuration not stated) [Kanamycin sulfate] as the molecule, how does the H1.0 immunofluorescence intensity read?
**A.** 90.1 (inactive)

**Q.** For `CCCCCCCCCCCCCCCCCC(=O)NCC(COP(=O)([O-])OCC[N+](C)(C)C)OCC` (racemic) [rac-2-Ethoxy-3-octadecanamido-1-propylphosphocholine], which H1.0 immunofluorescence intensity is on record?
**A.** 153 (active)

**Q.** How did the H1.0 immunofluorescence intensity turn out when `CC1(C)SC2C(NC(=O)C(N)c3ccc(O)cc3)C(=O)N2C1C(=O)O` (configuration not stated) [Amoxicillin] was run?
**A.** 104 (inactive)

**Q.** `Cc1ncc(Cl)cc1NCc1ccc(C(=O)N[C@@H](CC2CCCC2)C(=O)NC2CC2)s1` was tested. Which H1.0 immunofluorescence intensity did it give?
**A.** 101 (inactive)

**Q.** For `NCC1OC(OC2C(CO)OC(OC3C(O)C(N)CC(N)C3OC3OC(CO)C(O)C(O)C3N)C2O)C(N)C(O)C1O.O=S(=O)(O)O` (configuration not stated) [Paromomycin sulfate], which H1.0 immunofluorescence intensity is on record?
**A.** 101 (inactive)

**Q.** `COc1ccc(CN(CCN(C)C)c2ccccn2)cc1.O=C(O)C=CC(=O)O` [Pyrilamine maleate] was tested. Which H1.0 immunofluorescence intensity did it give?
**A.** 100 (inactive)

**Q.** With `CC(C=CC1=C(C)CCCC1(C)C)=CC=CC(C)=CC(=O)O` [13-cis-retinoic acid] as the molecule, how does the H1.0 immunofluorescence intensity read?
**A.** 123 (inactive)

**Q.** With `O=C(C=Cc1ccc(O)c(O)c1)OC1CC(O)(C(=O)O)CC(O)C1O` (configuration not stated) [Chlorogenic acid] as the molecule, how does the H1.0 immunofluorescence intensity read?
**A.** 100 (inactive)

**Q.** For `CCCCCCCCCCCCCCCC(=O)O` [Hexadecanoic acid], which H1.0 immunofluorescence intensity is on record?
**A.** 97.9 (inactive)

**Q.** With `CCCCc1oc2ccccc2c1C(=O)c1cc(I)c(OCCN(CC)CC)c(I)c1.Cl` [Amiodarone.HCl] as the molecule, how does the H1.0 immunofluorescence intensity read?
**A.** 110 (inactive)

**Q.** `N=c1ccn2c(n1)OC1C(O)C(CO)OC12` (configuration not stated) [Cyclocytidine] was tested. Which H1.0 immunofluorescence intensity did it give?
**A.** 101 (inactive)

**Q.** With `CN1CCN2c3ccccc3Cc3ccccc3C2C1.Cl` (configuration not stated) [Mianserin hydrochloride] as the molecule, how does the H1.0 immunofluorescence intensity read?
**A.** 98.4 (inactive)

**Q.** With `O=C(C=Cc1ccc(O)c(O)c1)OC(Cc1ccc(O)c(O)c1)C(=O)O` (configuration not stated) [Rosmarinic acid] as the molecule, how does the H1.0 immunofluorescence intensity read?
**A.** 98.7 (inactive)

**Q.** For `Cc1cc(=O)oc2cc(O)ccc12` [4-Methylumbelliferone], which H1.0 immunofluorescence intensity is on record?
**A.** 94.5 (inactive)

**Q.** Which H1.0 immunofluorescence intensity does the source give for `CC(=O)C(C)=O` [2,3-Butanedione] here?
**A.** 92.3 (inactive)

**Q.** For `O=C(Nc1ccc(Cl)cc1)Nc1cccc(-c2cccc(N3CCCC3)n2)c1`, which H1.0 immunofluorescence intensity is on record?
**A.** 114 (inactive)

**Q.** `C[n+]1ccccc1CC(=O)c1ccc(Br)cc1.[I-]` [2-[2-(4-bromophenyl)-2-oxoethyl]-1-methylpyridinium iodide] was tested. Which H1.0 immunofluorescence intensity did it give?
**A.** 97.5 (inactive)

**Q.** For `Fc1ccc(-c2nc3n(c2-c2ccncc2)CCS3)cc1`, which H1.0 immunofluorescence intensity is on record?
**A.** 107 (inactive)

**Q.** For `Fc1ccc(-c2c3cccc(C(F)(F)F)c3nn2Cc2ccc(F)cc2Cl)cc1`, which H1.0 immunofluorescence intensity is on record?
**A.** 102 (inactive)

**Q.** Which H1.0 immunofluorescence intensity does the source give for `Cc1ccc([N+](=O)[O-])cc1S(=O)(=O)N(C)N=Cc1cnc2ccc(Br)cn12` here?
**A.** 104 (inactive)

**Q.** With `COc1cc(OC)c(C=C2C(=O)Nc3ccccc32)c(OC)c1` as the molecule, how does the H1.0 immunofluorescence intensity read?
**A.** 184 (active)

**Q.** For `CCC1C(=O)OCC1Cc1cncn1C.Cl` (single isomer, unassigned; (+)) [(+)-Pilocarpine hydrochloride], which H1.0 immunofluorescence intensity is on record?
**A.** 101 (inactive)

**Q.** With `O=NN(CCCl)C(=O)NC1CCCCC1` [Lomustine] as the molecule, how does the H1.0 immunofluorescence intensity read?
**A.** 99.7 (inactive)

**Q.** Which H1.0 immunofluorescence intensity does the source give for `NC1CCN(c2c(F)cc3c(=O)c(C(=O)O)cn(C4CC4)c3c2Cl)C1` (configuration not stated) [Clinafloxacin] here?
**A.** 107 (inactive)

**Q.** For `CCOC(=O)[C@H](CCc1ccccc1)N[C@@H](C)C(=O)N1CCC[C@H]1C(=O)O.O=C(O)C=CC(=O)O`, which H1.0 immunofluorescence intensity is on record?
**A.** 100 (inactive)

**Q.** How did the H1.0 immunofluorescence intensity turn out when `CN(C)CCC(CSc1ccccc1)Nc1ccc(S(=O)(=O)NC(=O)c2ccc(N3CCN(Cc4ccccc4-c4ccc(Cl)cc4)CC3)cc2)cc1[N+](=O)[O-]` (configuration not stated) was run?
**A.** 129 (inactive)

**Q.** With `CC[N+](C)(C)c1cccc(O)c1.[Cl-]` [Edrophonium chloride] as the molecule, how does the H1.0 immunofluorescence intensity read?
**A.** 95.7 (inactive)

**Q.** How did the H1.0 immunofluorescence intensity turn out when `CC#CC1(O)CCC2C3CCC4=CC(=O)CCC4=C3C(c3ccc(N(C)C)cc3)CC21C` (configuration not stated) [Mifepristone] was run?
**A.** 102 (inactive)

From the supplement of paper PMC7156485
